From the supplement of paper PMC10849652
Of roughly 7,900 targets only a part is listed; those with a hit were picked by preference. About 0.6% of all pairs of compound and target were hits.

Key:
Experiment in all cases: log2 fold change, soluble protein after heating vs DMSO (PISA); higher = thermal stabilisation; K562 cells, 10 uM, 30 min; active = over 0.2 and 3.5 SD of the protein, either way, in both replicates (recomputed)
[1] = compound: CCn1c(C(=O)N(C2CC2)C2CC2)cc2c3c(ncn3C)c(Nc3cc(C)n(C)n3)nc21
How it was run: (§1)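 K562 cells (2×10^6 cells/mL) were treated with 10 μM compound for 30 min, and aliquots were heated for 3 min over 48°C-58°C. Pooled aliquots were extracted in PBS with 0.5% NP-40 at 4°C, and the supernatant after 21,000xg for 90 min was measured by TMTpro 16plex LC-MS/MS with channel sums equalised. Reported thermal stability, relative to control samples and from duplicates, is a log2 fold change.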

sotrastaurin = compound: CN1CCN(c2nc(C3=C(c4c[nH]c5ccccc45)C(=O)NC3=O)c3ccccc3n2)CC1 [sotrastaurin]
How it was run: as §1

[2] = compound: CNC(=O)C1=CC=CC=C1NC2=NC(=NC=C2Cl)NC3=C(C=C(C=C3)N4CCOCC4)OC
How it was run: as §1

volasertib = compound: CC[C@@H]1C(=O)N(C)c2cnc(Nc3ccc(C(=O)N[C@H]4CC[C@H](N5CCN(CC6CC6)CC5)CC4)cc3OC)nc2N1C(C)C [volasertib]
How it was run: as §1

[3] = compound: CC[C@H](C)N1C=C(C2=C(C=C(C=C21)C3=CN=C(C=C3)N4CCNCC4)C(=O)NCC5=C(C=C(NC5=O)C)C)C
How it was run: as §1

epoxomicin = compound: CC[C@H](C)[C@@H](C(=O)N[C@@H]([C@@H](C)O)C(=O)N[C@@H](CC(C)C)C(=O)[C@]1(CO1)C)NC(=O)[C@H]([C@@H](C)CC)N(C)C(=O)C [epoxomicin]
How it was run: as §1

[4] = compound: CCn1cc(-c2ccnc3[nH]c(-c4cccc(CN(C)C)c4)cc23)c(-c2ccc(NC(=O)N(C)C)cc2)n1
How it was run: as §1

[5] = compound: CN(C)CC(=O)Nc1ccc2[nH]c(=O)c3ccccc3c2c1
How it was run: as §1

rosiglitazone = compound: CN(CCOC1=CC=C(C=C1)C[C@H]2C(=O)NC(=O)S2)C3=CC=CC=N3 (racemic) [rosiglitazone]
How it was run: as §1

[6] = compound: CN1C2=C(C3=C1C(=O)N(N=C3)CC4=CC(=CC=C4)N)SC(=C2)S(=O)C
How it was run: as §1

[7] = compound: CN1CCC(CNc2ccc3ncc(-c4cccc(OC(F)(F)F)c4)n3n2)CC1
How it was run: as §1

saracatinib = compound: CN1CCN(CCOc2cc(OC3CCOCC3)c3c(Nc4c(Cl)ccc5c4OCO5)ncnc3c2)CC1 [saracatinib]
How it was run: as §1

alvocidib = compound: CN1CC[C@H](c2c(O)cc(O)c3c(=O)cc(-c4ccccc4Cl)oc23)[C@H](O)C1 [alvocidib]
How it was run: as §1

defactinib = compound: CNC(=O)c1ccc(Nc2ncc(C(F)(F)F)c(NCc3nccnc3N(C)S(C)(=O)=O)n2)cc1 [defactinib]
How it was run: as §1

[8] = compound: CNc1nc(-c2ccc3c(N)n[nH]c3c2)cc(N2C[C@@H](C(=O)NC3CCCCC3)CC[C@H]2C)n1
How it was run: as §1

[9] = compound: COC(=O)[C@H](CCSC)NC(=O)C1=C(C=C(C=C1)NC[C@H](CS)N)C2=CC=CC=C2
How it was run: as §1

Tubastatin A = compound: CN1CCc2c(c3ccccc3n2Cc2ccc(C(=O)NO)cc2)C1 [Tubastatin A]
How it was run: as §1

[10] = compound: CC[C@@H]1C(=O)N(C)c2cnc(Nc3ccc(C(=O)NC4CCN(C)CC4)cc3OC)nc2N1C1CCCC1
How it was run: as §1

rucaparib = compound: CNCc1ccc(-c2[nH]c3cc(F)cc4c3c2CCNC4=O)cc1 [rucaparib]
How it was run: as §1

encorafenib = compound: COC(=O)N[C@@H](C)CNc1nccc(-c2cn(C(C)C)nc2-c2cc(Cl)cc(NS(C)(=O)=O)c2F)n1 [encorafenib]
How it was run: as §1

Measured: log2 fold change

OAF (UniProt Q86UD1)
Chain of UniProt Q86UD1 (Q86UD1 whole entry, looked up): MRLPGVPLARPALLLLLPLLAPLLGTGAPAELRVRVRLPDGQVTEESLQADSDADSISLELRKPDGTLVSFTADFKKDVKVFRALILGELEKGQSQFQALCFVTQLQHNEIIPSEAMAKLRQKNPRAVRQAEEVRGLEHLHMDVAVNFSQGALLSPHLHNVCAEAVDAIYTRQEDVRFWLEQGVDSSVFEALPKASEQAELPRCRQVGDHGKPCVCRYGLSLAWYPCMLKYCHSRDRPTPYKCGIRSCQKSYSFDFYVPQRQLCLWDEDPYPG
inactive: [1] -0.087 | sotrastaurin 0.139 | [2] 0.043

NELFCD (UniProt Q8IXH7)
Chain of UniProt Q8IXH7 (Q8IXH7 whole entry, looked up): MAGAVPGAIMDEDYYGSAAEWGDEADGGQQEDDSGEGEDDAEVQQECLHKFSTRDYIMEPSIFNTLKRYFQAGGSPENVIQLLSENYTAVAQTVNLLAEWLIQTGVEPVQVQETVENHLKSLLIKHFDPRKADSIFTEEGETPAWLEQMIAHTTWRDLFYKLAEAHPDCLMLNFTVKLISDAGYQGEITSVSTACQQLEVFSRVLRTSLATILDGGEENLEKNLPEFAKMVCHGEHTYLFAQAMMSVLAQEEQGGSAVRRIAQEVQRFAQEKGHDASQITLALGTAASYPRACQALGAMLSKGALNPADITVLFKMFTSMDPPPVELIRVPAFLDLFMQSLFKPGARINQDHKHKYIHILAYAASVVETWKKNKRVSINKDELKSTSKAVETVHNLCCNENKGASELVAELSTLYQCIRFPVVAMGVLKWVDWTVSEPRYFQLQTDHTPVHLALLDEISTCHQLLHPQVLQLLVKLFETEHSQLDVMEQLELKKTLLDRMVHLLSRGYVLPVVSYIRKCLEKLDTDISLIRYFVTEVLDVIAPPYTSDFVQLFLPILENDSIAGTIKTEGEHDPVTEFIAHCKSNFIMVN
inactive: [3] 0.244 | epoxomicin -0.052 | [1] -0.044 | [4] -0.113 | [5] 0.298 | rosiglitazone 0.015 | [6] -0.05 | [7] 0.226 | saracatinib -0.114 | alvocidib -0.378 | [2] 0.024 | defactinib -0.228 | [8] -0.002 | [9] -0.085
active: volasertib -0.562

MPHOSPH8 isoform 2 (UniProt Q99549)
Chain of UniProt Q99549 (Q99549 whole entry, looked up): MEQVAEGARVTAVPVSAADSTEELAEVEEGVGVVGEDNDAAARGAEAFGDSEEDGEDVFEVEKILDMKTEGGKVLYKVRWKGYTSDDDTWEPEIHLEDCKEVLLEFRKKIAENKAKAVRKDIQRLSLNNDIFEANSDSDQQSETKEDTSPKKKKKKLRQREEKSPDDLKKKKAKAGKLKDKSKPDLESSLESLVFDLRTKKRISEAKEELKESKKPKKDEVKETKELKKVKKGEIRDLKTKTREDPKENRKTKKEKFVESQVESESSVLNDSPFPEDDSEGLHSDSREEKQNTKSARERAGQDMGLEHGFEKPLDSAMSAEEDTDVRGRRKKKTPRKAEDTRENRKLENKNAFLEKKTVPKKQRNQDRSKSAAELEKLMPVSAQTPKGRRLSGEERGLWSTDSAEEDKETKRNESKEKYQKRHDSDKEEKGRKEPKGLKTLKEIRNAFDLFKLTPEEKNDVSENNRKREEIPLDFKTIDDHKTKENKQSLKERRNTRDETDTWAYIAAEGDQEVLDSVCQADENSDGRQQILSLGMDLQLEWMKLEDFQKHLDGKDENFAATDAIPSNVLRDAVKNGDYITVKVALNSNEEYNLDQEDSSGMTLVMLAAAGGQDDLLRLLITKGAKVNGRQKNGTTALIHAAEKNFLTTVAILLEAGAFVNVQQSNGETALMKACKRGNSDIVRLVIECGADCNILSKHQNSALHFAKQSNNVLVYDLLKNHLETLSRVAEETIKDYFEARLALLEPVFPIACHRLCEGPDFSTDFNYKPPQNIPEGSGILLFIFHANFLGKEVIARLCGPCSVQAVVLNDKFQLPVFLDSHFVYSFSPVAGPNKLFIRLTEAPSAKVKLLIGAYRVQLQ
inactive: volasertib 0.012 | epoxomicin 0.16 | [5] -0.093 | [6] 0.058 | saracatinib 0.088 | sotrastaurin 0.018 | alvocidib 0.005 | Tubastatin A 0 | defactinib 0.015 | [8] -0.064 | [9] 0.013

MOB2 isoform 3 (UniProt Q70IA6)
Chain of UniProt Q70IA6 (Q70IA6 whole entry, looked up): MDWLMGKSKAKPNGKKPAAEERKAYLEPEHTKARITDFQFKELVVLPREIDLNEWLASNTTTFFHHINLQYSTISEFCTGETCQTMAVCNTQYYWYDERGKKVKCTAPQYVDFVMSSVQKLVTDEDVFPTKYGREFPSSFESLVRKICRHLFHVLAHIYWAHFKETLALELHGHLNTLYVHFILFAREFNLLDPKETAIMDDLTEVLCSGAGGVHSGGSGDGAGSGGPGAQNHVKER
inactive: volasertib -0.231 | [3] 0.207 | epoxomicin -0.193 | [1] -0.036 | [4] -0.029 | rosiglitazone -0.004 | [7] -0.103 | alvocidib -0.017 | Tubastatin A -0.073 | [2] -0.123

NA, A0A1W2PSA9
inactive: [4] 0.08 | [6] 0.279 | [7] 0.057 | saracatinib -0.046 | alvocidib 0.168 | Tubastatin A -0.17 | [8] -0.107

PACRGL (UniProt Q8N7B6)
inactive: sotrastaurin -0.075

MITF (UniProt O75030)
Chain of UniProt O75030 (O75030 whole entry, looked up): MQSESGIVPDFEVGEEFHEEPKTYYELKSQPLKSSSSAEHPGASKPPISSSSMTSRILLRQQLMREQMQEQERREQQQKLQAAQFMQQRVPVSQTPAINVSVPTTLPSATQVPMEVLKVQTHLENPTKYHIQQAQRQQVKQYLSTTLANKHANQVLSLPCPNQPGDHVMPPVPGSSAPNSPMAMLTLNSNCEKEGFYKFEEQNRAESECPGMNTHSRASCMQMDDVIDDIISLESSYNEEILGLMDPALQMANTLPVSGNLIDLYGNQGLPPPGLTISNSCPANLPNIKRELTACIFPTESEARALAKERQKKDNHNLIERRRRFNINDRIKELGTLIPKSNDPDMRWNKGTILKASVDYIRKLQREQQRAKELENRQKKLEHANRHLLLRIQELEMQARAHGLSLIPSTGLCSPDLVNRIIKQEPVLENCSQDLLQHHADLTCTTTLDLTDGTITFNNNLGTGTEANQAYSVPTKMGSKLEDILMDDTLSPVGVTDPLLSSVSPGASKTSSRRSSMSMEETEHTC
inactive: [10] 0.014 | [3] 0.02 | [1] -0.051 | [4] 0.044 | [5] -0.231 | [7] -0.046 | sotrastaurin -0.08 | [2] 0.034 | defactinib 0.111 | rucaparib -0.186 | encorafenib -0.058 | [9] 0.064

MSANTD2 (UniProt Q6P1R3)
Chain of UniProt Q6P1R3 (Q6P1R3 whole entry, looked up): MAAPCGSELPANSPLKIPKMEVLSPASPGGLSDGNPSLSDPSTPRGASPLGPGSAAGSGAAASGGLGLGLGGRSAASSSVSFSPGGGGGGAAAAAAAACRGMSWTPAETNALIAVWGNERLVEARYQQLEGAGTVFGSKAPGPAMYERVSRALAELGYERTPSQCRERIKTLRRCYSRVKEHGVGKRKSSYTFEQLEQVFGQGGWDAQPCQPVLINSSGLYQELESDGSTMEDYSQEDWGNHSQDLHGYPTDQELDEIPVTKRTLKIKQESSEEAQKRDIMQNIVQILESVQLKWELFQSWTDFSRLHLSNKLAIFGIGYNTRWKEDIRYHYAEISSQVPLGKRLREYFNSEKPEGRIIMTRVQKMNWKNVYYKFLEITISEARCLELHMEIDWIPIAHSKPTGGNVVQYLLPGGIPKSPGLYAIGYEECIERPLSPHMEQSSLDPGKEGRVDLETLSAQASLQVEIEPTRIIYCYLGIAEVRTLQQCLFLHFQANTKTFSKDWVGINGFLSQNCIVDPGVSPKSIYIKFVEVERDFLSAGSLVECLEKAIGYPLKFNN
inactive: [10] -0.071 | epoxomicin -0.273 | [5] 0.004 | [6] 0.13 | saracatinib -0.248 | sotrastaurin 0.105 | Tubastatin A 0.032 | defactinib -0.113 | rucaparib -0.32 | [8] 0.03 | encorafenib -0.067 | [9] -0.01

MYH16 (UniProt Q9H6N6)
Chain of UniProt Q9H6N6 (Q9H6N6 whole entry, looked up): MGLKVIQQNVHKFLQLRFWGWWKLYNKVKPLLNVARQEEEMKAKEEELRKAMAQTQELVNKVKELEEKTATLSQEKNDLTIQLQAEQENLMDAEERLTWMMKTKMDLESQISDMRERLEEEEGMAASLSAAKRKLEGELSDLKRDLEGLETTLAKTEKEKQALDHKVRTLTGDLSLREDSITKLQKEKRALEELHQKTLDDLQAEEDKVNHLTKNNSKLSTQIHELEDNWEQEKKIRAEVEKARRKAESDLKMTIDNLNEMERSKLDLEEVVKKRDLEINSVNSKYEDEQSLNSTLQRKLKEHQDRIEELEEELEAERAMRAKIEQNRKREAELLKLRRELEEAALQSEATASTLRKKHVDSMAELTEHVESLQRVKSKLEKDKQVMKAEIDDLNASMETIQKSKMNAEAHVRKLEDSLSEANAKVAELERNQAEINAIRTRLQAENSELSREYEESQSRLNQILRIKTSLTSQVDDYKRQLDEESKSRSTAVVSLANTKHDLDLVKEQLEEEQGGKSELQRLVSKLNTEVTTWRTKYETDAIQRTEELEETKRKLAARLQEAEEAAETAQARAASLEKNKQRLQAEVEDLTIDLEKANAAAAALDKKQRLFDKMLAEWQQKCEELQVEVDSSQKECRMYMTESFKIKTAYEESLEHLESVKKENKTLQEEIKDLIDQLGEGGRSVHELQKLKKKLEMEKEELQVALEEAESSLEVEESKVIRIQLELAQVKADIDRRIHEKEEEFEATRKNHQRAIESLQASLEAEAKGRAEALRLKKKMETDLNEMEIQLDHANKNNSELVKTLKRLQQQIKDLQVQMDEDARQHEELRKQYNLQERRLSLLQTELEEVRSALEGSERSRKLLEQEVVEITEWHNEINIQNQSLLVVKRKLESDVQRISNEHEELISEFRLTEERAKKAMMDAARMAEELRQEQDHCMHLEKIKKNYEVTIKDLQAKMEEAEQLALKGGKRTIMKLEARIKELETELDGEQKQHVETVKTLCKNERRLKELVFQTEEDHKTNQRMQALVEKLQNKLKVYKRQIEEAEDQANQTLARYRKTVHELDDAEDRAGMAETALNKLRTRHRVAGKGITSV
inactive: volasertib 0.077 | [3] 0.156 | [1] 0.029 | [4] -0.067 | [5] 0.011 | rosiglitazone 0.065 | [7] 0.26 | sotrastaurin -0.224 | alvocidib 0.138 | Tubastatin A -0.069 | [2] -0.075 | defactinib 0.013 | [9] -0.171

NCOA5 (UniProt Q9HCD5)
Chain of UniProt Q9HCD5 (Q9HCD5 whole entry, looked up): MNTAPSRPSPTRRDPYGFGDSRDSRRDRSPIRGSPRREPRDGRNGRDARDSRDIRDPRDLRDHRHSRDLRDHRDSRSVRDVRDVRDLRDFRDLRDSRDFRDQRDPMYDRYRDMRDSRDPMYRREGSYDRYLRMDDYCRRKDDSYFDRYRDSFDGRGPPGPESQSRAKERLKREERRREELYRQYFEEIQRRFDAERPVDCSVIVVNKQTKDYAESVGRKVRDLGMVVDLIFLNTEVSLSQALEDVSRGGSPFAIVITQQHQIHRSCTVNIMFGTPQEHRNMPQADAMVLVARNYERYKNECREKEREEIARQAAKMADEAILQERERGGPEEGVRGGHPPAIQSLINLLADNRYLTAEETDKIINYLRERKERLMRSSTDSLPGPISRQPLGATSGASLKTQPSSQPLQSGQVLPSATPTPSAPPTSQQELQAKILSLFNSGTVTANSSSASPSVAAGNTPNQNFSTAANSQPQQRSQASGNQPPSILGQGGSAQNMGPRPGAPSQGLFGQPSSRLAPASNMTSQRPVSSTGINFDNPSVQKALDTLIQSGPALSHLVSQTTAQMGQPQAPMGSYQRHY
inactive: volasertib 0.072 | [3] -0.019 | [1] 0.026 | [4] 0.038 | [6] 0.187 | [7] 0.036 | saracatinib 0.002 | sotrastaurin 0.188 | [2] -0.081 | [8] -0.04

NOLC1 isoform 3 (UniProt Q14978)
inactive: [1] -0.275 | alvocidib 0.083 | [2] 0.018

NA, A0A2R8Y3M9
inactive: volasertib -0.134 | [3] 0.014 | [4] -0.015 | rosiglitazone 0.117 | [6] 0.376 | [7] 0.005 | saracatinib 0.171 | sotrastaurin 0.191 | alvocidib 0.214 | [8] -0.04

NRGN (UniProt Q92686)
Chain of UniProt Q92686 (Q92686 whole entry, looked up): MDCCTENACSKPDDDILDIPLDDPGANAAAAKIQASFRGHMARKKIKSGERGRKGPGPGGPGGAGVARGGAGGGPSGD
inactive: volasertib 0.052 | [3] -0.088 | epoxomicin 0.162 | [1] 0.021 | [4] 0.14 | rosiglitazone 0.127 | [7] -0.547 | [2] 0.01

PAFAH2 (UniProt Q99487)
inactive: volasertib -0.058 | [1] -0.328 | [5] 0.005 | rosiglitazone 0.082 | [6] -0.059 | saracatinib 0.023 | sotrastaurin -0.074 | alvocidib -0.112 | Tubastatin A -0.196 | [2] -0.179 | defactinib -0.093 | [8] -0.133 | [9] -0.067
